Experimental findings from PubChem BioAssay (NCATS) are described below.

For test [1], the target named is Aldehyde dehydrogenase, mitochondrial (Homo sapiens) (UniProt P05091). Kind of test: qHTS for Inhibitors of the Aldehyde Dehydrogenase Family (ALDH2) Confirmatory screens (AID 2061303; active means well fitted inhibition curve with a large enough effect; title and protocol of this record describe different tests; further: nearly all actives have a fitted effect of over 45% in size; further: potency means the concentration at half of the fitted maximal effect). The note with it: ALDH inhibition qHTS; series mostly up to 45.4 µM. A general note: Quantitative high-throughput screening tests each substance at several concentrations.
Test [2] can be described thus: qHTS for Inhibitors of the Aldehyde Dehydrogenase Family (ALDH1A2, ALDH1A3, ALDH2, ALDH3A1) (AID 2061307). Further: nearly all actives have a fitted effect of over 50% in size. On Potency: test system not described further here; potency means the concentration at half of the fitted maximal effect. The note with it: ALDH inhibition qHTS; series mostly up to 50.3 µM.
For test [3], the target named is Retinaldehyde dehydrogenase 3 (Homo sapiens) (UniProt P47895). In words: qHTS for Inhibitors of the Aldehyde Dehydrogenase Family (ALDH1A3) Confirmatory screens (AID 2061311). Further: nearly all actives have a fitted effect of over 60% in size. Further: potency means the concentration at half of the fitted maximal effect. As to conditions: ALDH inhibition qHTS; series mostly up to 46 µM.
Test [4] concerns the target Retinal dehydrogenase 2 (Homo sapiens) (UniProt O94788). In words: qHTS for Inhibitors of the Aldehyde Dehydrogenase Family (ALDH1A2) Confirmation screens (AID 2061314). Further: nearly all actives have a fitted effect of over 65% in size. Further: potency means the concentration at half of the fitted maximal effect. As to conditions: ALDH1A2 enzyme inhibition qHTS confirmation; series mostly up to 45.9 µM.
For test [5], the target named is Aldehyde dehydrogenase 1A1 (Homo sapiens) (UniProt P00352). In words: qHTS for Inhibitors of the Aldehyde Dehydrogenase Family (ALDH1A1) Confirmatory screens (AID 2061316). Further: nearly all actives have a fitted effect of over 65% in size. Further: potency means the concentration at half of the fitted maximal effect. As to conditions: ALDH inhibition qHTS; series mostly up to 47.3 µM.
The target in test [6] is Retinaldehyde dehydrogenase 3 (Homo sapiens) (UniProt P47895). In words: qHTS for Inhibitors of the Aldehyde Dehydrogenase Family (ALDH1A3) Primary screen (AID 2061315). As to conditions: ALDH inhibition qHTS; series mostly up to 56 µM.

Each structure is given as a SMILES string. Where “and” joins values, the source holds several entries; their conditions need not be identical. Equal entries are not always repeated. Inconclusive results are not listed. Calls of active or inactive are those of the source. Unless noted, the call rests on the fitted dose curve; in most records, active means well fitted inhibition curve with a large enough effect; inconclusive means small, poorly fitted or top-dose-only effect; inactive means no such curve, though single readings can be large or run the other way.

As for `COc1ccc(S(=O)(=O)Nc2cccc(-c3ccc(N4CCCCCC4)nn3)c2)c(OC)c1`, the Potency was 28.2 µM (active) in test [1]; 28.2 µM (active) and 2.51 µM (active) in test [2]. In addition, the Potency entry in test [3], in test [4] and in test [5] was “inactive” in each case.

Consider `Cc1ccc(OCCn2c(CCNC(=O)c3ccccc3[N+](=O)[O-])nc3ccccc32)cc1`, for which the Potency result in test [1], in test [2], in test [3], in test [4] and in test [6] was “inactive” throughout.

Take `O=c1c(Nc2ccc(Cl)c(Cl)c2)c(Nc2nnc(-c3ccncc3)s2)c1=O`: the Potency in test [1] was 2 µM (active); in test [2], 11.3 µM (active); in test [3], 11.2 µM (active); in test [4] it was 3.98 µM (active); in test [5] it was 8.96 µM (active). Moreover, the Potency result in test [6] is “inactive”.

For `Cc1ccc(-n2c(=O)c3c(cnn3C)n(CC(=O)Nc3ccccc3C)c2=O)cc1`, the Potency result in test [1], in test [2], in test [4] and in test [5] was “inactive” in each case. Further, the Potency in test [3] was 22.4 µM (active).

Regarding `COc1ccccc1-c1cc(NCCc2ccccn2)c2onc(C)c2n1`, the Potency result in test [1], in test [2], in test [4] and in test [5] was “inactive” each time. Further, in test [3], the Potency is 22.4 µM (active).

On to `O=c1c2ccccc2nc2sc(Nc3ccc(Sc4ccccc4)cc3)nn12`, for which the Potency result in test [1] and in test [6] was “inactive” throughout. Besides, the Potency in test [2] is 12.6 µM (active); in test [4] it was 4 µM (active).

On to `Cc1cc(-c2nnc3n2CCCCC3)c(C)n1-c1ccccn1`, for which the Potency entry in test [1], in test [2] and in test [6] was “inactive” throughout. Further, the Potency in test [3] is 14.2 µM (active).

Regarding `CCc1ccc(CN2CCC(C(=O)Nc3ccc(Oc4cccnc4)cc3)CC2)o1`, the Potency in test [1] was 5.01 µM (active). Also, the Potency entry in test [2], in test [3] and in test [5] was “inactive” in each case.

Consider `COc1ccc2c(c1)CCc1sc(NC(=O)c3ccc(Cl)cc3)nc1-2`, for which the Potency in test [1] is 15.8 µM (active); in test [2] it was 3.24 µM (active); in test [3], 16.2 µM (active); in test [5], 4.58 µM (active).

For `O=C1c2ccccc2C(=O)N1c1cccc2ccncc12`, the Potency entry in test [1], in test [2], in test [3] and in test [6] was “inactive” throughout.

For the compound `O=S(=O)(NCCc1nnc2ccc(SCc3ccc(C(F)(F)F)cc3)nn12)c1ccccc1`, the Potency result in test [1], in test [2], in test [4] and in test [5] was “inactive” throughout. Besides, in test [3], the Potency is 25.1 µM (active).

On to `Cc1ccc(CSc2ccc3nnc(CCNS(=O)(=O)c4ccc(C)cc4)n3n2)cc1`, for which the Potency result in test [1], in test [2] and in test [4] was “inactive” in each case.

In the case of `COc1ccc(Nc2ncc(C(=O)N3CCN(c4ccc(F)cc4)CC3)c3ccccc23)cc1`, the Potency entry in test [1], in test [3], in test [4] and in test [5] was “inactive” in each case. For the same compound, the Potency in test [2] was 15.8 µM (active).

`O=C(O)c1cccc(-n2[nH]c(-c3ccccc3)cc2=O)c1`: the Potency in test [1] was 11.2 µM (active); in test [2] it was 5.01 µM (active); in test [3] it was 15.8 µM (active); in test [4], 7.98 µM (active); in test [5], 25.1 µM (active).

As to `CC(=O)Nc1ccc(Nc2nc3c(S(=O)(=O)c4cccc(Cl)c4)nnn3c3ccsc23)cc1`, the Potency result in test [1], in test [2], in test [4] and in test [5] was “inactive” each time. Besides, the Potency in test [3] is 28.2 µM (active).

For the compound `Cc1ccc2c(c1)-c1c(cnn1CC(=O)N1CCN(c3cccc(C(F)(F)F)c3)CC1)CO2`, the Potency result in test [1], in test [3], in test [4] and in test [5] was “inactive” throughout. Also, the Potency in test [2] was 10 µM (active).

`CC[C@H](CO)Nc1nc(Nc2cccc(-c3ccccn3)c2)c2ncn(C(C)C)c2n1`: the Potency entry in test [1], in test [2], in test [3] and in test [6] was “inactive” throughout.

For `CCc1ccc(-n2c(=O)c3cccnc3n2CC(=O)Nc2cc(F)ccc2F)cc1`, the Potency entry in test [1], in test [2] and in test [4] was “inactive” each time.

Regarding `CCOc1ccc(NC(=O)Cn2c(Nc3cc(C)cc(C)c3)nc(C)cc2=O)cc1`, the Potency in test [1] was 15.8 µM (active). Also, the Potency entry in test [2], in test [3] and in test [5] was “inactive” in each case.

Take `O=C(Nc1cncc(-c2cccc3ccccc23)c1)c1cccs1`: the Potency entry in test [1] and in test [6] was “inactive” throughout. The Potency in test [2] is 5.62 µM (active); in test [3], 20.1 µM (active).

Consider `COc1ccc(-c2nc3cccc(OC)c3c(=O)n2Cc2ccccc2)cc1COc1ccc(NC(C)=O)cc1`, for which the Potency in test [1] was 28.2 µM (active); in test [2] it was 2.01 µM (active); in test [3], 25.1 µM (active); in test [5] it was 12.7 µM (active).

Take `COc1cccc(-c2nc(SCc3ccc(C)cc3)n3[nH]c(=O)cc3n2)c1`: the Potency entry in test [1], in test [2], in test [4] and in test [5] was “inactive” each time. For the same compound, in test [3], the Potency is 7.08 µM (active).

In the case of `CCc1ccc(-n2c(SCc3cccc(F)c3)nc3[nH]ncc3c2=O)cc1`, the Potency entry in test [1], in test [2] and in test [4] was “inactive” throughout. The Potency is 15.8 µM (active) in test [3] and 1.82 µM (active) in test [5].

Consider `COc1ccnc(NC(=S)N2CCN(c3cccc(C(F)(F)F)c3)CC2)c1`, for which the Potency in test [1] is 12.6 µM (active); in test [2] it was 8.91 µM (active); in test [3], 7.12 µM (active); in test [4], 22.5 µM (active); in test [5] it was 10.1 µM (active).

As to `COc1cccc(-n2cc(C(=O)Nc3cccc(C(F)(F)F)c3)c3ccccc3c2=O)c1`, the Potency result in test [1] and in test [4] was “inactive” each time. Besides, the Potency in test [2] is 11.2 µM (active).

In the case of `CC(C)(C)OC(=O)N1CCN(c2ccc(NCc3ccc(-c4cccc([N+](=O)[O-])c4)o3)cc2)CC1`, the results for the Potency in test [1], in test [2] and in test [5] were 0.896 µM (active), 4 µM (active) and 14.2 µM (active), respectively. The Potency entry in test [3] and in test [6] was “inactive” throughout.
